The results in this text go back to PubChem BioAssay (NCATS).

Inconclusive results are not listed. Activity calls are given as the source filed them. Calls follow the shape of the dose curve; as a rule, active = well fitted curve in the direction sought with a large enough effect in the signal ratio, with a control signal flat (not every such curve was filed as active); inconclusive = small, poorly fitted or top-dose-only effect, or a change in a side signal; inactive = no such curve, though single readings can be large or run the other way; the % refers to the signal ratio.

The nature of the experiment: qHTS Assay for Identification of Small Molecule Inducers of Hypoxia Response (AID 2120). The following applies: hypoxia response reporter cells, beta-lactamase ratio readout; series mostly up to 104 µM. The essentials:
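Cell-based qHTS for reporter induction: hypoxia response element controlled beta-lactamase in ME-180 cells. Compounds incubated 17 h at 37 degrees C; activity from blue/green (460/530 nm) ratio, inducers ranked by AC50.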
For the compound `CCCC(O)C(CC)CO` (stereo unspecified), the outcome was inactive.
For `O=C1C(c2[nH]c3ccccc3c2O)=Nc2ccccc21`, the result was inactive.
In the case of `O=C(c1ccccc1)C(O)c1ccccc1` (stereo unspecified) it was “inactive”.
With `CC(=O)Nc1ccccc1`, the outcome was inactive.
For the compound `CCN(CC)C(=O)c1cccc(C)c1`, the result was inactive.
As for `COc1ccc(O)cc1`, the result was inactive.
Take `C=CCNC(N)=S`: the result was inactive.
As to `CC(=O)OCC(COC(C)=O)OC(C)=O`, the outcome was inactive.
As for `CC(=O)Nc1ccc(C(=O)O)cc1`, the outcome was inactive.
Turning to `Cc1cc(C)nc(NS(=O)(=O)c2ccc(N)cc2)n1`, the outcome was inactive.
To `FC(F)(F)C(Cl)Br` (stereo unspecified) belongs “inactive”.
In the case of `CCCCCC(N)=O` it was “inactive”; in that of `Cc1cc(=O)[nH]c(=S)[nH]1`, “inactive”; in that of `CC(=O)Nc1cccc(O)c1`, “inactive”.
Take `O=C1c2cccc(O)c2C(=O)c2c(O)cccc21`: the result was inactive.
In the case of `CCCCCCCC(=O)OCC(COC(=O)CCCCCCC)OC(=O)CCCCCCC`, the outcome was inactive.
